This note sets out measurements from PubChem BioAssay (NCI).

Where “and” joins values, the source holds several entries; their conditions need not be identical. Equal entries are not always repeated. Compounds without any hit were thinned out: in the full panel of roughly 83,000, 20% have a hit.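 Assay: single dose, 48 h. Readout: percent growth (0 = no net growth; negative = cell death). Active: <10.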 Calls of active or inactive are those of the source.

For this assay, the system named is MDA-MB-468 breast. Briefly: NCI-60 one-dose screen, 48 h (100 = growth as untreated, 0 = no growth, -100 = all killed). Conditions: 10 µM unless noted.
For the compound `CN(C)C1=NCCN1`, the growth was 108% (inactive).
`N#Cc1c2cccnc2c2nnc3cc(Cl)c(Cl)cc3n12`: the growth is -56% (active).
The same measure for `O=C1c2c(c3c4ccccc4n(CCCCCCBr)c3c3[nH]c4ccccc4c23)C(=O)N1O`: -3.78% (active); for `N#Cc1nc(-c2ccccc2)oc1N1CCC(C2(C(F)(F)F)N=N2)CC1`: 112% (inactive).
The same measure for `CCCC1(c2ccccc2)NC(=O)NC1=O` (stereo not given): 104% (inactive); for `CCNC(=O)N1CCc2cc(OC)c(OCCc3ccc(OC)cc3)cc2C1c1ccc(OC)cc1C` (stereo not given): 12.6% (inactive).
The same measure for `C#C[C@]1(O)CC[C@H]2[C@@H]3CC=C4c5sc(N(C)c6ccccc6)nc5CC[C@]4(C)[C@H]3CC[C@@]21C`: 76.2% (inactive); for `CCN1CCN(C(=O)[C@]23CCC(C)(C)C[C@H]2C2=CC[C@@H]4[C@@]5(C)Cc6c([nH]c7ccccc67)C(C)(C)[C@@H]5CC[C@@]4(C)[C@]2(C)CC3)CC1`: 84.7% (inactive); for `O=[N+]([O-])c1ccc(Oc2cccnc2)c([N+](=O)[O-])c1`: 21.6% (inactive).
With `CCO/C=C1\SC(=S)N(c2cccc(C)c2)C1=O`, the growth is 102% (inactive).
The same measure for `O=[N+]([O-])c1ccc(-c2nnc(SCc3ccc(O)c4ncccc34)o2)cc1`: 16.2% (inactive).
The same measure for `N#Cc1cnn2c(-c3ccc(Cl)cc3)nc(NCCc3ccccc3)nc12`: 110% (inactive); for `COc1cc2c(c(O)c1Cl)C(=O)c1c(O)cc(C[C@H](C)O)cc1[C@H]2[C@H]1c2cc(C[C@H](C)O)cc(O)c2C(=O)c2c1cc(OC)c(Cl)c2O`: -14.6% (active).
Regarding `C[C@]12CCc3c(ccc4cc(O)ccc34)[C@@H]1C[C@H](O)[C@@H]2O`, the growth is 100% (inactive).
Take `C=C1C(=O)O[C@H]2[C@H]1CC/C(CNC(=O)/C1=C/CC[C@@]3(C)O[C@H]3[C@H]3OC(=O)C(=C)[C@@H]3CC1)=C\CC[C@@]1(C)O[C@@H]21`: the growth was 42.9% (inactive).
Under `COc1ccc(C2C(C#N)=C(/N=C/c3ccc(Cl)cc3)Oc3c2sc2c(C)cccc32)cc1` (stereo not given) stands 21.4% (inactive).
Under `C=C(OC(C)=O)c1ccccc1` stands 103% (inactive); under `O=C1CC(=NCC(=O)n2c(-c3ccccc3)nc3ccccc32)NN1`, 94% (inactive); under `NS(=O)(=O)c1ccc(Nc2nc(SCc3ccccc3)nc3ccccc23)cc1`, 65.4% (inactive).
On to `CC(=O)OC(c1ccccc1)C1CCOC1=O` (stereo not given), for which the growth is 80.8% (inactive).
Regarding `COc1ccc(C(=O)c2c(N)c(C#N)cn2-c2ccc(Cl)cc2Cl)cc1`, the growth is 89.5% (inactive).
The same measure for `O=C(Cn1cc(CN2CCCCCC2)nn1)Nc1ccc2c(ccn2Cc2ccccc2)c1`: 74.9% (inactive); for `CN(C(=O)c1ccccc1)N(C)C(=O)c1ccccc1`: 120% (inactive); for `CN1CCc2c(Sc3ccc(C(=O)NO)cc3)c3ccccc3n2C1`: 21% (inactive).
The same measure for `CCOc1ccc([C@H]2C(C(=O)c3ccc(Cl)cc3)C3(N[C@@H]2c2ccccc2)C(=O)Nc2ccc(Br)cc23)cc1` (stereo not given in full): -17.1% (active); for `NS(=O)(=O)Oc1ccc(NC(=O)C23CC4CC(CC(C4)C2)C3)cc1Cl`: 103% (inactive).
Under `COc1cccc(NC(=O)c2sc3nc4c(cc3c2N)CN(Cc2ccccc2)CC4)c1` stands 64.4% (inactive); under `Cc1nc(Nc2ccccn2)sc1C(=O)/C=C/c1ccc(Br)cc1`, 27.3% (inactive).
As for `O=[N+]([O-])c1cc(C(F)(F)F)ccc1Sc1ccc(C(F)(F)F)cc1[N+](=O)[O-]`, the growth is -4.58% (active).
Turning to `COc1cc2c(cc1OC)-c1ccc3cc4c(cc3c1N(CCCN1CCCCC1)C2)OCO4`, the growth is 56.5% (inactive).
On to `Cc1ccc2[nH]cc(-c3nc(-c4cn(C)c5ncccc45)cs3)c2c1`, for which the growth was -0.335% (active).
Under `COc1cc(Nc2ncc3c(n2)-c2ccc(Cl)cc2C(c2c(F)cccc2OC)=NC3)ccc1C(=O)O` stands 61.9% (inactive).
In the case of `Cc1cc(C2(c3cc(C)c(O)cc3C)OS(=O)(=O)c3ccccc32)c(C)cc1O`, the growth is 114% (inactive).
Turning to `CCCCCCCCCC(=O)NC(C)(C)C(=O)N1CCC[C@H]1C(=O)N[C@@H](CC(C)C)C(=O)N[C@@](C)(CC)C(=O)N[C@@H](CCC(N)=O)C(=O)N[C@H](CCC(N)=O)C(=O)NC(C)(C)C(=O)NC(C)(C)C(=O)N[C@@H](CCC(N)=O)C(=O)N[C@H](CC(C)C)C(=O)N[C@H](CO)CC(C)C`, the growth is -94.3% (active) and -88.5% (active).
Under `O=C(CSc1nc2sc3c(c2c(=O)n1Cc1ccccc1)CCCC3)N1CCN(c2ccccc2)CC1` stands 106% (inactive).
Under `O=C(/C=C/c1ccccc1)N(C1CCCCC1)C1CCCCC1` stands 72.4% (inactive); under `COc1ccc(C(=O)/C=C/c2ccc(OCc3ccc(Cl)cc3)c(OC)c2)cc1OC`, 50.9% (inactive); under `CCOC(=O)c1c(C)nc2c(c1N)/C(=C/c1ccc[nH]1)C(=O)N2Cc1ccc(C(F)(F)F)cc1`, 58.7% (inactive).
Under `NS(=O)(=O)Oc1cccc(-c2nc3sccn3c2-c2ccccc2)c1` stands 18.6% (inactive).
As to `Cc1cc(-c2ccc(N=Nc3c(C)nn(-c4ccc(S(=O)(=O)O)cc4)c3O)c(C)c2)ccc1N=Nc1ccc(O)c(C(=O)O)c1`, the growth is 113% (inactive).
